# Laboratory results taken from PubChem BioAssay AID1645872 (National Center for Advancing Translational Sciences (NCATS), 2021).
# Inconclusive results are not listed. Activity calls are given as the source filed them. The call rests on the fitted dose curve; in most records, active means well fitted inhibition curve with a large enough effect; inconclusive means small, poorly fitted or top-dose-only effect; inactive means flat fitted curve, though single readings scatter.
# Molecular target: Papain (Carica papaya) (UniProt P00784)
# Sequence (P00784 whole entry, looked up): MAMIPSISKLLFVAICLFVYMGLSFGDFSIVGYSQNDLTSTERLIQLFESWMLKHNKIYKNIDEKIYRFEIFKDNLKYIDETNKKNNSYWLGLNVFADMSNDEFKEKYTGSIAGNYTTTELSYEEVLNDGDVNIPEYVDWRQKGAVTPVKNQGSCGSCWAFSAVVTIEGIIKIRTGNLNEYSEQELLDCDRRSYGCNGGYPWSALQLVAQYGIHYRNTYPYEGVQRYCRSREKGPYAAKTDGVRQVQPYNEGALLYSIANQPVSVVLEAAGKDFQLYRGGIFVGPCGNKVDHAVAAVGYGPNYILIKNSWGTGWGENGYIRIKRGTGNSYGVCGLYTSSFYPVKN
# Experiment: Confirmatory qHTS assay for inhibitors of the protease papain
# Conditions: papain Z-FR-AMC cleavage, fluorescence
# From the text: Principal Investigator: Sam Michael National Center for Advancing Translational Sciences, National Institutes of Health, Rockville, MD Current high-throughput screening (HTS) assay validation is often a manual process, though this can be enhanced by design-of-experiment approaches. An artificial intelligence-driven (AI/ML) assay optimization was developed as part of the NCATS A Specialized Platform for Innovative Research Exploration (ASPIRE) Initiative to accelerate preclinical drug discovery. We describe the development of an autonomous Cloud-based computational driven assay optimization system using the Kebotix adaptive optimization algorithm. […]
# PROTOCOL TABLE SEQUENCE No. (e.g., 1, 2, 3, etc.); PARAMETER (e.g., Cells, Incubation, Reagent, etc.); VALUE and DESCRIPTION. 1; Reagent; 3 uL; 4/3x Enzyme solution (working concentration of 5 nM) or 3 uL buffer 2; Compounds; 17 nL; library compounds and controls (working concentration of 169 nM - […]) 3; Time; 15 min; room temperature incubation 4; Reagent; 1 uL; 4x 2 uM Z-FR-AMC substrate 5; Centrifugation; 1000 rpm; 15 sec centrigure 6; Detection; Fluorescence Read 1; ViewLux plate reader 7; Time; 10 min; room temperature incubation 8; Detection; Fluorescence Read 2; ViewLux plate reader NOTES (numbers refer to Sequence numbers above; values are from representative experiments) 1; Dispense 3 uL of [4/3x] […]
structure (smiles),measurement,value
Cc1ccc(S(=O)(=O)N[C@@H](CCCCN)C(=O)CCl)cc1,Potency,647 nM (active)
